Active and inactive are the calls of the source. No rule for the calls is given here.

This note sets out measurements from PubChem BioAssay AID743330 (NMMLSC, 2014).

In this assay the test system is Ras. In words: fluorescent GTP concentration effect on GTPase potency – biochemical, four GTPases, bead flow cytometry, mechanism study, profiling panel (AID 743330). As to conditions: bead-based flow cytometry, fluorescent GTP binding to GTPases.

For `CCC1(C)Cc2c(sc(NC(=S)NC(=O)c3ccccc3)c2C(=O)O)CO1` (configuration not stated), the EC50 was 5 nM (active).

For the compound `CC1(C)Cc2c(sc(NC(=S)NC(=O)c3ccc(F)cc3)c2C(=O)O)CO1`, the EC50 was 31 nM (active).
